Test results from PubChem BioAssay AID1159580 (chemical genetic matrix, 2015).
Several values for one entry are separate records, joined by “and”; a condition that tells them apart may be missing. Equal values may be shown once. Hit rate of the full screen: of about 5,500 compounds, about 2,000 (36%) were called active. Inconclusive results (about 18%) are left out. No stated cut-off is given here; in the data, active means normalized growth mostly below about 0.91 (no sharp cut-off); inconclusive means no clear call, values can overlap the other calls; inactive means mostly above about 0.92. The list shows a part of the results.

Test: chemical genetic growth profiling, strain panel (AID 1159580);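 further: tested at 20 µM; growth read once vehicle control cultures reached saturation at 30 °C; 1 = growth at the plate median or of vehicle wells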
Settings: S. cerevisiae deletion strains, growth OD

Measured: normalized growth

Oc1ccc(Cl)cc1
inactive: locus YAL013W, strain DEP1, stronger effect = lower value 0.992 | locus YAL021C, strain ccr4, stronger effect = lower value 1.01 | locus YAL026C, strain drs2, stronger effect = lower value 1.03 | locus YAL030W, strain snc1, stronger effect = lower value 1.01 | locus YBL061C, strain skt5, stronger effect = lower value 1.01 | locus YBR009C, strain hhf1, stronger effect = lower value 1.01 | locus YBR021W, strain FUR4, stronger effect = lower value 0.971 | locus YBR023C, strain chs3, stronger effect = lower value 1.01 | locus YBR171W, strain sec66, stronger effect = lower value 1.02 | locus YBR229C, strain ROT2, stronger effect = lower value 0.986 | locus YBR231C, strain swc5, stronger effect = lower value 1 | locus YBR279W, strain paf1, stronger effect = lower value 1.01 | locus YCL011C, strain gbp2, stronger effect = lower value 1.01 | locus YCL016C, strain dcc1, stronger effect = lower value 1.02 | locus YCL029C, strain bik1, stronger effect = lower value 0.976 | locus YCL061C, strain MRC1, stronger effect = lower value 1.02 | locus YCL069W, strain vba3, stronger effect = lower value 1.01 | locus YCR088W, strain abp1, stronger effect = lower value 1.01 | locus YDL005C, strain med2, stronger effect = lower value 1.01 | locus YDL035C, strain GPR1, stronger effect = lower value 0.987 | locus YDL040C, strain nat1, stronger effect = lower value 1.01 | locus YDL074C, strain BRE1, stronger effect = lower value 1.01 | locus YDL101C, strain DUN1, stronger effect = lower value 0.985 | locus YDL134C, strain PPH21, stronger effect = lower value 0.975 | locus YDL185W, strain tfp1, stronger effect = lower value 0.98 | locus YDL192W, strain arf1, stronger effect = lower value 0.977 | locus YDR001C, strain nth1, stronger effect = lower value 1.01 | locus YDR069C, strain doa4, stronger effect = lower value 0.992 | locus YDR101C, strain arx1, stronger effect = lower value 0.973 | locus YDR137W, strain rgp1, stronger effect = lower value 1.04 | locus YDR159W, strain sac3, stronger effect = lower value 0.981 | locus YDR162C, strain NBP2, stronger effect = lower value 0.995 | locus YDR195W, strain ref2 1.02 | locus YDR297W, strain sur2, stronger effect = lower value 1.01 | locus YDR318W, strain mcm21, stronger effect = lower value 0.977 | locus YDR334W, strain swr1, stronger effect = lower value 1.01 | locus YDR335W, strain msn5, stronger effect = lower value 1 | locus YDR388W, stronger effect = lower value 0.962 | locus YDR392W, strain spt3, stronger effect = lower value 0.956 | locus YDR502C, strain sam2, stronger effect = lower value 0.979 | locus YEL003W, strain gim4, stronger effect = lower value 1.01 | locus YEL037C, strain rad23, stronger effect = lower value 1.01 | locus YEL061C, strain CIN8 (second series), stronger effect = lower value 1.01 | locus YEL061C, strain CIN8, stronger effect = lower value 0.993 | locus YER015W, strain faa2, stronger effect = lower value 1.01 | locus YER016W, strain bim1, stronger effect = lower value 0.997 | locus YER110C, stronger effect = lower value 0.973 | locus YER111C, strain swi4, stronger effect = lower value 1.01 | locus YER155C, strain BEM2 (second series), stronger effect = lower value 1.02 | locus YER155C, strain BEM2, stronger effect = lower value 0.987 | locus YER167W, strain BCK2, stronger effect = lower value 0.984 | locus YFR010W, strain ubp6, stronger effect = lower value 1 | locus YGL078C, strain dbp3, stronger effect = lower value 0.978 | locus YGL086W, strain mad1, stronger effect = lower value 1 | locus YGL167C, strain pmr1, stronger effect = lower value 1 | locus YGL173C, strain kem1, stronger effect = lower value 1 | locus YGL227W, strain vid30, stronger effect = lower value 1.01 | locus YGL240W, strain doc1, stronger effect = lower value 1 | locus YGL248W, strain PDE1, stronger effect = lower value 0.991 | locus YGL253W, strain hxk2, stronger effect = lower value 1.02 | locus YGR135W, strain pre9, stronger effect = lower value 0.978 | locus YGR229C, strain SMI1, stronger effect = lower value 0.996 | locus YGR252W, strain gcn5, stronger effect = lower value 1.05 | locus YHR013C, strain ard1, stronger effect = lower value 1.03 | locus YHR027C, strain rpn1, stronger effect = lower value 1.01 | locus YHR030C, strain SLT2, stronger effect = lower value 0.99 and 0.965 | locus YHR079C, strain IRE1 (second series), stronger effect = lower value 0.966 | locus YHR079C, strain IRE1, stronger effect = lower value 0.966 | locus YHR094C, strain hxt1, stronger effect = lower value 0.974 | locus YHR129C, strain ARP1, stronger effect = lower value 0.998 | locus YHR142W, strain chs7, stronger effect = lower value 1.02 | locus YHR200W, strain rpn10, stronger effect = lower value 0.98 | locus YIL066C, strain RNR3, stronger effect = lower value 0.992 | locus YIL073C, strain SPO22, stronger effect = lower value 0.942 | locus YIL125W, strain kgd1, stronger effect = lower value 0.975 | locus YIR030C, strain dcg1, stronger effect = lower value 0.98 | locus YJL092W, strain hpr5, stronger effect = lower value 1.02 | locus YJL095W, strain BCK1 (second series), stronger effect = lower value 1.01 | locus YJL095W, strain BCK1, stronger effect = lower value 1.01 and 0.962 | locus YJL115W, strain asf1, stronger effect = lower value 1.02 | locus YJL129C, strain trk1, stronger effect = lower value 0.99 | locus YJL134W, strain LCB3, stronger effect = lower value 0.991 | locus YJL154C, strain vps35, stronger effect = lower value 1.01 | locus YJL164C, strain tpk1, stronger effect = lower value 1 | locus YJL166W, strain qcr8, stronger effect = lower value 1.02 | locus YJL168C, strain set2, stronger effect = lower value 0.978 | locus YJL187C, strain SWE1 (second series), stronger effect = lower value 0.986 | locus YJL187C, strain SWE1, stronger effect = lower value 1.02 | locus YJR043C, strain POL32, stronger effect = lower value 1 | locus YJR066W, strain TOR1, stronger effect = lower value 0.934
